The values that follow come from PubChem BioAssay (EPA / NIEHS).

Active and inactive are the calls of the source. Rule for the calls: active = hit-call score of the fitted dose curve at least 0.9, where 1 is the maximum; inactive = score below 0.9.

The assay is described as follows: ATG_PXRE_CIS: Attagene CIS-FACTORIAL HepG2 Assay for human Pregnane X Receptor Element (PXRE) (AID 2282957). Conditions: HepG2 Attagene CIS-FACTORIAL PXRE reporter, mRNA; actives raise or lower the signal. The gist of the method: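 Multiplexed cis-reporter assay in transiently transfected human HepG2 cells; 24 h chemical exposure. Reporter transcripts quantified by RT-PCR with fluorescent labeling and capillary electrophoresis.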
Regarding `Cc1cc(Cc2ccc(N)c(C)c2)ccc1N`, the call was inactive. In the case of `NC(=Nc1ccccc1)Nc1ccccc1`, the outcome was inactive. As for `O=C(O)c1[nH]n(-c2ccc(S(=O)(=O)O)cc2)c(=O)c1N=Nc1ccc(S(=O)(=O)O)cc1`, the AC50 – broadly, the midpoint of the concentration-response curve, whichever way the signal moves – is 69.5 µM (active).

In the case of `C#CC(O)C(CC)CCCC` (stereo not given), the AC50 is 15 µM (active). With `CC(C)(C)c1ccccc1`, the compound was classed as inactive.
